Data from PubChem BioAssay (NCATS).
Results filed as inconclusive are left out. Activity calls are given as the source filed them. Calls follow the shape of the dose curve; as a rule, active = well fitted cell-killing curve with a large enough effect; inconclusive = small, poorly fitted or top-dose-only effect, or effect the other way; inactive = no such curve, though single readings can be large or run the other way.

Key:
[1] = Quantitative High-Throughput drug screen in 47 multiple myeloma cell lines against the NCATS MIPE library collection: LP1_DSMZ cell viability assay (AID 1918982); also: nearly all actives have a fitted effect of over 35% in size
Procedure, shortened: (§1)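 Inhibition of viability over 48 h was scored by ATP content (CellTiter-Glo) in 500-cell wells. Zero and full viability were defined by media-only and DMSO-only wells.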

[2] = Quantitative High-Throughput drug screen in 47 multiple myeloma cell lines against the NCATS MIPE library collection: OPM1_PLB cell viability assay (AID 1918989); also: nearly all actives have a fitted effect of over 40% in size
Procedure, shortened: as §1

[3] = Quantitative High-Throughput drug screen in 47 multiple myeloma cell lines against the NCATS MIPE library collection: XG6_PLB cell viability assay (AID 1919865); also: nearly all actives have a fitted effect of over 40% in size
Procedure, shortened: as §1

[4] = Quantitative High-Throughput drug screen in 47 multiple myeloma cell lines against the NCATS MIPE library collection: L363_DSMZ cell viability assay (AID 1918984); also: nearly all actives have a fitted effect of over 40% in size
Procedure, shortened: as §1

[5] = Quantitative High-Throughput drug screen in 47 multiple myeloma cell lines against the NCATS MIPE library collection: OCIMY5_PLB cell viability assay (AID 1918988); also: nearly all actives have a fitted effect of over 65% in size
Procedure, shortened: as §1

[6] = Quantitative High-Throughput drug screen in 47 multiple myeloma cell lines against the NCATS MIPE library collection: SKMM1_PLB cell viability assay (AID 1919863); settings: SKMM1 myeloma viability, CellTiter-Glo ATP, 48 h; viability: stronger effect = lower value; also: nearly all actives have a fitted effect of over 35% in size; as to viability: series mostly up to about 46 µM
Procedure, shortened: as §1

[7] = Quantitative High-Throughput drug screen in 47 multiple myeloma cell lines against the NCATS MIPE library collection: U266_ATCC cell viability assay (AID 1919864); also: nearly all actives have a fitted effect of over 35% in size
Procedure, shortened: as §1

[8] = Quantitative High-Throughput drug screen in 47 multiple myeloma cell lines against the NCATS MIPE library collection: KMS34_JCRB cell viability assay (AID 1918985); also: nearly all actives have a fitted effect of over 40% in size
Procedure, shortened: as §1

[9] = Quantitative High-Throughput drug screen in 47 multiple myeloma cell lines against the NCATS MIPE library collection: OCIMY7_PLB cell viability assay (AID 1918987); also: nearly all actives have a fitted effect of over 65% in size
Procedure, shortened: as §1

[10] = Quantitative High-Throughput drug screen in 47 multiple myeloma cell lines against the NCATS MIPE library collection: KMS28PE_JCRB cell viability assay (AID 1918983); also: nearly all actives have a fitted effect of over 35% in size
Procedure, shortened: as §1
Potency is read from the fitted curve at half-maximal effect.

Cn1nnc2c(C(N)=O)ncn2c1=O
inactive: Potency [1] | Potency [2] | Potency [3]

COc1ccc2cc3[n+](cc2c1OC)CCc1cc2c(cc1-3)OCO2
active: Potency [1] 4.69 µM | Potency [4] 6.62 µM | Potency [5] 14.8 µM | Potency [2] 18.7 µM | Potency [6] 14.8 µM | Potency [7] 9.35 µM | Potency [3] 16.6 µM

COc1cc([C@@H]2c3cc4c(cc3[C@H](O)[C@H]3COC(=O)[C@H]23)OCO4)cc(OC)c1OC
inactive: Potency [1] | Potency [4] | Potency [8] | Potency [9] | Potency [2] | viability [6] 65.8% | Potency [7] | Potency [3]

CN(C)CCc1c[nH]c2ccc(C[C@H]3COC(=O)N3)cc12
active: Potency [3] 3.32 µM
inactive: Potency [1] | Potency [4] | Potency [8] | Potency [9] | Potency [5] | viability [6] 104%

N=C(N)c1ccc(OCCCCCOc2ccc(C(=N)N)cc2)cc1
inactive: Potency [4]
active: Potency [10] 14.8 µM | Potency [8] 20.9 µM | Potency [9] 2.35 µM | Potency [5] 14.8 µM | Potency [2] 11.8 µM | Potency [6] 20.9 µM | Potency [7] 23.5 µM | Potency [3] 16.6 µM

COc1ccccc1OCC(O)COC(N)=O (stereo not drawn)
inactive: Potency [1] | Potency [4] | Potency [8] | viability [6] 136% | Potency [7] | Potency [3]

O=S(=O)(c1cccc2cnccc12)N1CCCNCC1
active: Potency [3] 20.9 µM
inactive: Potency [1] | viability [6] 125% | Potency [7]

CCOC(=O)c1ccc(OC(=O)CCCCCN=C(N)N)cc1
inactive: Potency [1] | Potency [4] | Potency [8] | viability [6] 127% | Potency [7] | Potency [3]

Nc1nc(=S)c2[nH]cnc2[nH]1
active: Potency [1] 7.43 µM | Potency [8] 2.96 µM | Potency [9] 1.32 µM | Potency [5] 3.72 µM | Potency [2] 1.18 µM | Potency [6] 5.9 µM | Potency [7] 8.33 µM | Potency [3] 1.05 µM

O=P(O)(O)C(O)(Cc1cccnc1)P(=O)(O)O
inactive: Potency [1] | Potency [4] | Potency [5] | Potency [2] | Potency [3]

CC(C)OC(=O)OCOP(=O)(CO[C@H](C)Cn1cnc2c(N)ncnc21)OCOC(=O)OC(C)C
inactive: Potency [1] | Potency [2]
active: Potency [5] 3.72 µM | Potency [7] 16.6 µM

NC(=O)N1c2ccccc2CC(=O)c2ccccc21
inactive: Potency [1] | Potency [4] | Potency [8] | Potency [2] | viability [6] 118% | Potency [3]

COc1cc2nc(N3CCCN(C)CC3)nc(NC3CCN(Cc4ccccc4)CC3)c2cc1OC
active: Potency [10] 16.6 µM | Potency [4] 1.66 µM | Potency [8] 8.33 µM | Potency [9] 6.62 µM | Potency [5] 11.8 µM | Potency [2] 2.35 µM | Potency [6] 7.43 µM | Potency [7] 2.35 µM | Potency [3] 2.35 µM

O=c1cc(O)c(Cl)c[nH]1
active: Potency [4] 2.35 µM | Potency [7] 5.9 µM | Potency [3] 1.87 µM
inactive: Potency [1] | Potency [8] | Potency [2]

CCCc1nc(C)c2c(=O)[nH]c(-c3cc(S(=O)(=O)N4CCN(CC)CC4)ccc3OCC)nn12
active: Potency [1] 4.69 µM | Potency [4] 4.18 µM | Potency [8] 3.72 µM | Potency [9] 5.9 µM | Potency [5] 5.9 µM | Potency [6] 9.35 µM | Potency [7] 5.9 µM | Potency [3] 4.69 µM

CO[C@@H]1[C@@H](OC(N)=O)[C@@H](O)[C@H](Oc2ccc3c(O)c(NC(=O)c4ccc(O)c(CC=C(C)C)c4)c(=O)oc3c2C)OC1(C)C
inactive: Potency [1]
active: Potency [8] 1.48 µM | Potency [9] 5.9 µM | Potency [5] 8.33 µM | Potency [2] 5.26 µM | Potency [3] 6.62 µM

O=C(O)c1cc(=O)[nH]c(=O)[nH]1
inactive: Potency [1] | Potency [4] | Potency [8] | viability [6] 112% | Potency [7] | Potency [3]

CN1CCCC(n2nc(Cc3ccc(Cl)cc3)c3ccccc3c2=O)CC1 (stereo not drawn)
active: Potency [10] 13.2 µM | Potency [4] 9.35 µM | Potency [8] 10.5 µM | Potency [9] 1.18 µM | Potency [5] 1.18 µM | Potency [2] 2.64 µM | Potency [6] 20.9 µM | Potency [7] 2.64 µM | Potency [3] 1.05 µM

CN1CCN(c2c(F)cc3c(=O)c(C(=O)O)cn4c3c2OCN4C)CC1
inactive: Potency [1] | Potency [4] | Potency [8] | Potency [5] | Potency [7]

NC(N)=NC(N)=NCCc1ccccc1
active: Potency [10] 5.26 µM | Potency [4] 14.8 µM | Potency [8] 1.66 µM | Potency [5] 13.2 µM | Potency [2] 20.9 µM

CC[C@H](C)C(=O)O[C@H]1C[C@@H](C)C=C2C=C[C@H](C)[C@H](CC[C@@H]3C[C@@H](O)CC(=O)O3)[C@H]21
active: Potency [1] 20.9 µM | Potency [9] 4.69 µM | Potency [5] 16.6 µM
inactive: Potency [4]

CCC(=O)O[C@]1(C(=O)SCF)[C@H](C)C[C@H]2[C@@H]3C[C@H](F)C4=CC(=O)C=C[C@]4(C)[C@@]3(F)[C@@H](O)C[C@@]21C
inactive: Potency [1] | Potency [8] | Potency [2]
active: Potency [9] 5.26 µM | Potency [5] 23.5 µM | Potency [3] 4.18 µM

Cc1nnc(NS(=O)(=O)c2ccc(N)cc2)s1
active: Potency [4] 1.18 µM | Potency [8] 18.7 µM | Potency [2] 14.8 µM | Potency [7] 14.8 µM | Potency [3] 1.87 µM
inactive: Potency [1]

Cc1cc(NS(=O)(=O)c2ccc(N)cc2)no1
active: Potency [9] 16.6 µM | Potency [7] 10.5 µM
inactive: Potency [10] | Potency [4] | Potency [8] | viability [6] 140%

Cc1ccnc2c1NC(=O)c1cccnc1N2C1CC1
active: Potency [7] 16.6 µM | Potency [3] 23.5 µM
inactive: Potency [1] | Potency [4] | Potency [5]

CCn1cc(C(=O)O)c(=O)c2cc(F)c(N3CCN(C)CC3)cc21
active: Potency [4] 5.26 µM | Potency [6] 5.26 µM
inactive: Potency [1] | Potency [8] | Potency [5] | Potency [7]

COc1cc(NS(=O)(=O)c2ccc(N)cc2)nc(OC)n1
inactive: Potency [1] | Potency [4] | Potency [9] | viability [6] 133% | Potency [7] | Potency [3]

CCN1CCCC1CNC(=O)c1cc(S(N)(=O)=O)ccc1OC (stereo not drawn)
inactive: Potency [1] | Potency [4] | Potency [8] | Potency [2] | viability [6] 123% | Potency [3]

N[C@@H](Cc1ccc(O)c(O)c1)C(=O)O
inactive: Potency [1] | Potency [9] | Potency [7] | Potency [3]
active: Potency [6] 26.4 µM

COc1cc2ncnc(Nc3cccc(Cl)c3)c2cc1OC
active: Potency [10] 26.4 µM | Potency [5] 0.264 µM | Potency [2] 20.9 µM | Potency [7] 0.132 µM

CCCCOc1ccc(CC(=O)NO)cc1
active: Potency [10] 20.9 µM | Potency [4] 18.7 µM | Potency [9] 16.6 µM | Potency [5] 9.35 µM | Potency [7] 8.33 µM

CCN(CC)CC#CCOC(=O)C(O)(c1ccccc1)C1CCCCC1 (stereo not drawn)
inactive: Potency [10] | Potency [8] | Potency [3]

COc1ccc2c(c1)c(CC(=O)OCC(=O)O)c(C)n2C(=O)c1ccc(Cl)cc1
inactive: Potency [10] | Potency [4] | Potency [8] | Potency [2] | viability [6] 138% | Potency [7] | Potency [3]

COc1ccc(-c2ccc3cc(C(=O)O)ccc3c2)cc1C12CC3CC(CC(C3)C1)C2
active: Potency [7] 5.26 µM
inactive: Potency [10] | Potency [8] | Potency [5] | viability [6] 119%

CN(CCOc1ccc(CC2SC(=O)NC2=O)cc1)c1ccccn1 (stereo not drawn)
inactive: Potency [10] | Potency [8] | Potency [2] | viability [6] 112% | Potency [3]
active: Potency [5] 1.05 µM | Potency [7] 16.6 µM
